From PubChem
CYP2C9 inhib: blockers of cytochrome P450 2C9 activity – biochemical, luminescence, ADME assay, primary screen | actives 20% (n = 96,000) | AID 777, 2007 | P11712 | inhibition, % at 5 µM | CYP2C9 Supersomes, luciferin-H conversion;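 active = blocking of liver enzyme CYP2C9 beyond about 50% at 5 µM, limit read from the data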
CYP2C19 activ: human CYP2C19 activators, primary screen, biochemical, luminescence; 96,000 tested, under 10 active; recombinant CYP2C19, luciferin-H EGE luminescence; active compounds read high; 0 = fully inhibited enzyme, 1 = untreated enzyme; activation factor at 5 µM;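 active = activation factor of at least 2 at 5 µM in the primary screen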;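 also: 0 = wells with 2.5 mM tranylcypromine and 1 = vehicle-only wells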
CYP2C9 act: human CYP2C9 activators, primary screen, biochemical, luminescence | Cytochrome P450 2C9 (Homo sapiens), P11712 | activation factor at 5 µM | actives 1.4% (n = 96,000) | recombinant CYP2C9, luciferin-H conversion; active compounds read high; factor 1 = untreated enzyme, 0 = blocked;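 active = activation factor of 2 or more for CYP2C9 at a 5 µM dose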;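 also: 0 = sulfaphenazole-blocked wells and 1 = vehicle-only wells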
EphB4 antag: EphB4-ephrin-B2 interaction antagonists, primary screen, biochemical, TNYL-RAW peptide probe, fluorescence polarization; EphB4 LBD / TNYL-RAW-Alexa532 peptide; inhibition, % at 7 µM; Ephrin type-B receptor 4 (Homo sapiens), P54760; actives 0.15% (n = 97,000);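 active = inhibition above the screen-wide mean inhibition plus 3 SD, cut at about 15% in these data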;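 also: 0% = DMSO wells and 100% = excess unlabeled TNYL-RAW peptide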
CYP2C19 inh: blockers of cytochrome P450 2C19 activity – biochemical, luminescence, ADME assay, primary screen | inhibition, % at 5 µM | CYP2C19 Supersomes, luciferin-H EGE luminescence, 30 min | P33261 | AID 778, 2007 | actives 21% (n = 96,000);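 active = CYP2C19 inhibition above a set limit at 5 µM in the primary screen, cut at about 50% in these data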;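 also: plate controls were negative control wells for no effect and 2.5 mM tranylcypromine positive control for full effect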
Numbers without * were called inactive; / = not tested or not shown. Most compounds without a hit are left out; they make up all but 27% or so of the library.

SMILES	CYP2C9 inhib	CYP2C19 activ	CYP2C9 act	EphB4 antag	CYP2C19 inh
O=C(CCC(NC(=O)OCc1ccccc1)C(=O)OCC(=O)N1CCCCC1)OCC(=O)N1CCCCC1 (stereo not given)	92*	0.2	0.1	3	83*
CC1(C)Cc2nc(N)c(=O)sc2C1	-10	0.8	1.1	-7	16
CCn1c2ccccc2c2nc3cc(S(=O)(=O)N4CCOCC4)ccc3nc21	85*	0.8	0.2	1	22
O=C(Nc1ccc2c(c1)OCO2)c1c(F)cccc1F	17	0.9	0.8	-3	13
CCC(C)(C)NC(=O)C(c1cccnc1)N(CCOC)C(=O)Cn1nnc2ccccc21 (stereo not given)	5	0.9	0.9	3	8
c1ccc(Nc2ncnc3sc4c(c23)CCC4)cc1	23	0.2	0.8	0	76*
CSc1nc(C)c(CCOC(=O)c2cccc(C)c2)c(=O)[nH]1	26	0.9	0.7	3	13
c1cc(-c2nnc3n2CCC3)[nH]n1	-12	0.9	1.1	-3	13
Cn1cnc([N+](=O)[O-])c1Nc1ccc(O)cc1	12	1	0.9	-2	3
O=C1C2ON(c3ccccc3)C(c3ccncc3)C2C(=O)N1c1ccc(Br)cc1 (stereo not given)	99*	0	0	-11	100*
N#Cc1nc(COc2ccc(F)cc2)oc1NCCCn1ccnc1	88*	0	0.1	9	96*
CC(C)(C)C1CCc2c(sc(NC(=O)c3cc(C4CC4)on3)c2C#N)C1 (stereo not given)	73*	0.9	0.3	1	9
Cc1cccc(-n2ncc3c(NCc4ccccc4)ncnc32)c1	13	0.9	0.9	/	9
COCCn1c(N)c(C(=O)Nc2sc3c(c2C(=O)OC)CCCC3)c2nc3ccccc3nc21	13	1	0.9	-6	2
O=C(/C=C/c1c(Cl)cccc1Cl)N1CCN(c2ncccn2)CC1	52*	0	0.5	3	96*
CCN1CCN(CCNC(=O)C2CCCN(Cc3nc(-c4cccc(Cl)c4)oc3C)C2)CC1 (stereo not given)	7	0.8	0.9	1	16
O=C(NCc1nnc(SCC(=O)N2CCC(Cc3ccccc3)CC2)o1)c1ccccc1F	72*	0.5	0.3	3	47
CCCc1cc(C(=O)O)c2ccccc2n1	-5	1.1	1	-5	-14
Cc1noc(C)c1COc1ccc(C(=O)OCC(=O)Nc2ccc3ccccc3c2)cc1	88*	0.4	0.1	-1	65*
O=C(c1ccc2c(c1)OCO2)N(Cc1ccco1)C1(C(=O)NC2CCCCC2)CCCCC1	46	0.4	0.5	-4	59*
CCc1nc2ccccc2c(C(=O)OCC(=O)Nc2ccc(S(=O)(=O)N3CCOCC3)cc2)c1C	54*	1	0.5	/	-2
S=C(NCCSCc1ccc(Cl)cc1Cl)Nc1ccccc1	-131	0.5	2.3*	-2	52*
CCN(Cc1ccccc1)Cc1c(C)[nH]c2c(C)c(C)ccc2c1=O	9	1	0.9	0	5
O=C(NCc1ccc2c(c1)OCO2)c1cccnc1	11	0.4	0.9	-5	59*
CCN(CC)S(=O)(=O)c1ccc(C(=O)OCCN2C(=O)CCC2=O)cc1	45	0.9	0.6	-1	13
SMILES	CYP2C9 inhib	CYP2C19 activ	CYP2C9 act	EphB4 antag	CYP2C19 inh
Cc1ccc(SCc2nnc(N)s2)cc1	/	/	/	7	/
Cc1nc2nc(COc3ccccc3)[nH]n2c(=O)c1Cl	75*	0.7	0.3	-1	31
COc1cc(Sc2ccc(C)cc2)c(OC)cc1N	35	0.3	0.6	1	68*
CCC(C)(C(=O)NC1CCCC1)N(C(=O)c1cnccn1)c1ccccc1 (stereo not given)	11	0.9	0.9	-5	13
Cc1cc2nc(C3CCN(CC4COc5ccccc5O4)CC3)[nH]c2cc1C (stereo not given)	41	0.5	0.6	5	54*
CC(OC(=O)c1cc2sccc2n1C)C(=O)NCc1ccco1 (stereo not given)	79*	0.1	0.2	-10	90*
Cc1ccc(NC(=O)c2ccc(CSc3nnnn3C)cc2)cc1	21	0.8	0.8	0	16
COc1cc2[nH]c(=O)c(C(=O)NCCCN3CCCCC3)c(O)c2cc1OC	28	0.5	0.7	9	52*
O=C1c2ccccc2NC(c2ccc3c(c2)OCCO3)N1c1ccc2c(c1)OCCO2 (stereo not given)	94*	0.2	0.1	/	79*
CC(C)CNC(=O)COC(=O)c1cncc(Br)c1	-1	0.9	1	3	11
CCCn1c2ccccc2c2nnc(SC(CC)C(=O)Nc3cc(C)on3)nc21 (stereo not given)	/	/	/	-8	/
COCCCNC(=O)c1ccc(Cn2c(=O)c3ccccc3n(Cc3ccccc3C)c2=O)cc1	80*	0.2	0.2	4	78*
COc1cccc(NC(=O)CCN2C(=O)c3ccccc3S2(=O)=O)c1	18	0.5	0.8	-4	50
COc1c(Cl)cc(Cl)cc1C(=O)Nc1ccc(NC(=O)c2cccs2)cc1	2	0.9	1	-10	8
CCN1C(=O)c2ccccc2S(=O)c2ccc(C(=O)N3CCCCCC3)cc21 (stereo not given)	-6	1.1	1.1	2	-14
COC(=O)[C@H](C)NC(=O)NC(C)CCc1ccccc1 (stereo not given in full)	34	0.6	0.7	-4	39
COc1ccc(-n2c(SCC(N)=O)nnc2-c2ccc(NS(=O)(=O)c3ccc(C)cc3)cc2)cc1	73*	0.8	0.3	-2	18
O=C(NCC(=O)N(Cc1ccccc1)C(C(=O)NCC1CCCO1)c1ccccc1)c1cccs1 (stereo not given)	16	0.9	0.8	2	6
O=C(Nc1cccn(Cc2ccccc2)c1=O)NC1CCCCC1	31	0.7	0.7	-3	32
O=C(NCCc1ccc(Cl)cc1)C1CCN(S(=O)(=O)N2CCCCC2)CC1	51*	0.7	0.5	-6	31
CC1CN(c2nnnn2-c2ccccc2)CC(C)O1 (stereo not given)	-2	0.3	1	/	74*
COc1ccc(CCn2c(C)cc(C(=O)CSc3nnc(N)s3)c2C)cc1	/	/	/	16*	/
COCc1[nH]nc2c1C1(CCC3(CC1)OCCO3)C(C#N)=C(N)O2	-17	1.1	1.2	/	-10
O=C(NCCCn1ccnc1)c1cc(-c2cccs2)on1	48	0.2	0.5	11	79*
N#CC1=C2SCN(Cc3ccccc3)CN2C(=O)CC1c1cccs1 (stereo not given)	60*	0.5	0.4	3	51*
Cc1nn(Cc2ccccc2Cl)c2sc(C(=O)NCc3ccc4c(c3)OCO4)cc12	99*	0.1	0	-3	92*
CCN(c1ccccc1)S(=O)(=O)c1ccc(NCC2COc3ccccc3O2)nc1 (stereo not given)	84*	0.5	0.2	5	52*
COc1ccc(CC(=O)NNC(=O)c2ccc(SCc3cc(F)ccc3F)c([N+](=O)[O-])c2)cc1	18	1	0.8	-2	2
